CYP2C19 inhib: human CYP2C19 inhibition. inhibition, % at 5 µM. 21% of 96,000 active. CYP2C19 Supersomes, luciferin-H EGE luminescence, 30 min. AID 778. P33261;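 active means CYP2C19 inhibition above a set limit at 5 µM in the primary screen, cut at about 50% in these data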
Target sequence (P33261 whole entry, looked up): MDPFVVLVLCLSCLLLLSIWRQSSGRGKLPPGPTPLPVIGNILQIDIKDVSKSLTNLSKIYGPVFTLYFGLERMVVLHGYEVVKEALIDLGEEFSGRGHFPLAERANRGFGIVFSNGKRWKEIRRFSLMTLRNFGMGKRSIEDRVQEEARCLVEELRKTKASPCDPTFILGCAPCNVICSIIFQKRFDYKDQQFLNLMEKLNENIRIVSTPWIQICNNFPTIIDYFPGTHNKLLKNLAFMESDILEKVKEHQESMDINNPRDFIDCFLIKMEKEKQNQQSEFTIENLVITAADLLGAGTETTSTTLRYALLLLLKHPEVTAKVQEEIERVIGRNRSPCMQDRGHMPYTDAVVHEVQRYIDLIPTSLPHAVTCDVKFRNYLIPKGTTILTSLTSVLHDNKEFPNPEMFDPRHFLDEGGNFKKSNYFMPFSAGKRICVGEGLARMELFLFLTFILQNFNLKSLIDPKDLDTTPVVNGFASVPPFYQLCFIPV
CYP2C19 activ: activators of human cytochrome P450 2C19 | activation factor at 5 µM | P33261 | AID 1025 | recombinant CYP2C19, luciferin-H EGE luminescence; stronger effect = higher value; 0 = fully inhibited enzyme, 1 = untreated enzyme | 96,000 tested, under 10 active;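 active means activation factor of at least 2 at 5 µM in the primary screen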
Measles CPE: protection of cells from measles virus; 1.5% of 140,000 active; Measles virus-infected cells, CPE protection, absorbance; protection (pct of control), % at 4 µM; in the data active means protection mostly above about 24%, no sharp cut-off; inactive means mostly below about 26%
CYP2C9 inhib: inhibitors of human CYP2C9; CYP2C9 Supersomes, luciferin-H conversion, luminescence; inhibition, % at 5 µM; 20% of 96,000 active; AID 777;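 active means blocking of liver enzyme CYP2C9 beyond about 50% at 5 µM, limit read from the data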
CYP2C9 activ: activators of human CYP2C9; 1.4% of 96,000 active; P11712; activation factor at 5 µM; recombinant CYP2C9, luciferin-H conversion, luminescence; stronger effect = higher value; factor 1 = untreated enzyme, 0 = blocked;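 active means activation factor of 2 or more for CYP2C9 at a 5 µM dose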
Large screens that a line does not name were inactive. A selection: hits, their analogues and other compounds. The true share with any hit is near 22%.

CCC(C)(C)NC(=O)/C=C/c1ccc(OC)c(S(=O)(=O)N2CCOCC2)c1	none (no result: CYP2C19 inhib, CYP2C19 activ, CYP2C9 inhib, CYP2C9 activ)
COCCN1C(=O)c2ccccc2C(C(=O)N2CCN(c3ccccc3)CC2)C1c1ccc(F)cc1 (configuration not stated)	CYP2C9 inhib 71
O=C(CN1CC(=O)Oc2ccccc21)OCC(=O)c1cccc(Br)c1	none
O=C(COC(=O)c1cc(-c2ccco2)nc2ccccc12)NCc1ccc2c(c1)OCO2	none (no result: CYP2C19 inhib, CYP2C19 activ, CYP2C9 inhib, CYP2C9 activ)
Cc1noc(/C=C/NCc2cccnc2)c1S(=O)(=O)N(C)CC(=O)N1CCc2ccccc21	CYP2C9 inhib 77.6
N#Cc1ccccc1NC(=O)CSc1nnc(-c2ccccc2)n1-c1ccccc1	CYP2C9 inhib 78.0
Cc1cn(-c2ccc(Br)cc2)[nH]c1=O	none
CC(=O)c1c(C)[nH]c(C(=O)OCCCCN2C(=O)c3ccccc3C2=O)c1C	CYP2C9 inhib 70.3
COc1ccc(CNC(=O)C2CC(=O)N(c3ccc(OCC(=O)N4CCCCC4)cc3)C2)cc1 (configuration not stated)	none
O=C(/C(=C\c1ccccc1)c1nc2ccccc2[nH]1)c1ccc(Cl)cc1	none (no result: CYP2C19 inhib, CYP2C19 activ, CYP2C9 inhib, CYP2C9 activ)
Cc1ccc(S(=O)(=O)NC(C(=O)OCC(=O)NC(=O)c2cccn2C)C(C)C)cc1 (configuration not stated)	CYP2C19 inhib 59
Cc1nc2cc(NC(=O)N3c4ccccc4CC3C)ccc2n1C (configuration not stated)	none
CCCCC1CC1C(=O)Nc1ccc(OC)c(OC)c1 (configuration not stated)	CYP2C19 inhib 92, CYP2C9 inhib 59
COc1ccc(CCN(C(=O)C(F)(F)F)C(C(=O)NC2CCCCC2)c2ccc(C)s2)cc1 (configuration not stated)	none
CCOc1ccc(S(=O)(=O)NCc2ccc(C)cc2)c2cccnc12	none (no result: CYP2C19 inhib, CYP2C19 activ, CYP2C9 inhib, CYP2C9 activ)
CCCCCCC(=O)N1CCC(c2nc3c(nnn3Cc3ccccc3Cl)c(=O)[nH]2)CC1	CYP2C9 inhib 93
Nc1nc2sc3c(c2c(=O)s1)CCCC3	CYP2C9 inhib 80
CCC(=O)Nc1cccc2c1C(=O)N(C)C2=O	none (no result: CYP2C19 inhib, CYP2C19 activ, CYP2C9 inhib, CYP2C9 activ)
COc1ccc2[nH]c3nc(SCC(=O)Nc4ccc5c(c4)OCO5)nnc3c2c1	CYP2C9 inhib 70
O=C(CSc1nnc(C2CC2)n1-c1ccccc1)Nc1ccc(N2CCOCC2)cc1	Measles CPE 39
COc1ccccc1NS(=O)(=O)c1ccc(NC(=O)c2nc3ncccn3n2)cc1	none
c1cncc(C(c2nnnn2C2CCCC2)N2CCCC2)c1 (configuration not stated)	none
O=C(CSc1oc(-c2ccco2)nc1S(=O)(=O)c1ccc(Cl)cc1)NCC1CCCO1 (configuration not stated)	CYP2C19 inhib 76
COc1ccc(C)cc1NC(=O)COC(=O)c1c(C)noc1C	none
O=C(Cc1ccccc1)Nc1nonc1NC(=O)c1ccccc1	CYP2C9 inhib 70.0
COc1ccc(CNC(=O)c2cc(-c3ccc(OC)c(OC)c3)on2)cc1	none
O=C1CCCc2c1cc(C(=O)Nc1ccc(Cl)cn1)c(=O)n2-c1ccccc1	CYP2C9 inhib 78
O=C(NCc1cccs1)C(Cc1ccccc1)n1cccc1 (configuration not stated)	CYP2C19 inhib 64, CYP2C9 inhib 57
CC(=O)C1=C(C)NC(SCSc2ccccc2)=C(C#N)C1c1cccnc1 (configuration not stated)	CYP2C19 inhib 83, CYP2C9 inhib 66
CCCCCn1c(Br)nc2c1c(=O)n(CC(N)=O)c(=O)n2C	none
S=C(Nc1cccc2ccccc12)NN1CCOCC1	CYP2C19 inhib 75, CYP2C9 inhib 81
COc1ccc(-c2nnc(SCC(=O)N3CCc4ccccc4C3)o2)cc1	CYP2C19 inhib 78
COc1ccc(OCC(=O)Nc2ccc3c(c2)nc(CCN2CCOCC2)n3C)cc1	none
COc1cccc(NC(=O)CN2C(=O)C3(OCCCO3)c3ccccc32)c1	none
O=C(NCc1ccccc1Cl)C1CCN(C(=O)c2sccc2-n2cccc2)CC1	CYP2C19 inhib 61
O=P(O)(c1ccc(Cl)cc1)c1ccc(Cl)cc1	none
CCOc1ccc(CNc2ccc3c(c2)nc(C)n3C)cc1	none
CSc1ccc(S(=O)(=O)NCCOc2ccccc2C)cc1	CYP2C19 inhib 63.3
Cn1c(N2CCOCC2)nc(-c2ccccc2)c1-c1ccccc1	CYP2C9 activ 2
CCCC(=O)N1c2ccccc2[C@@H](N(C(C)=O)c2ccccc2)C[C@H]1C	CYP2C19 inhib 51, CYP2C9 inhib 73
O=C(O)c1coc2ccccc12	none
COc1cccc(C2C=C(c3ccc(OC)cc3OC)Nc3nnnn32)c1 (configuration not stated)	CYP2C19 inhib 57.9, CYP2C9 inhib 76.9
O=C(NCCCN1CCCC1=O)c1cccnc1	none
Cc1sc(NC(=O)CCl)c(C(=O)c2ccccc2)c1C	none

Bioassay records: PubChem, several laboratories
